Results taken from PubChem BioAssay (NCI).
The panel holds about 79,000 compounds, 15% with a hit somewhere; the sample as a whole holds those more often. Calls of active or inactive are those of the source. No stated cut-off is given here; in the data, active means growth inhibition above about 70%; inactive means the rest.

Tests used:
[1] = NCI Yeast Anticancer Drug Screen. Data for the rad52 strain (AID 147);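 further: 0% = growth of vehicle-treated control cultures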; settings: S. cerevisiae rad52 mutant growth inhibition, hits give high values
How it was run: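 Genetically altered yeast (DNA damage repair defect) treated with compound; inhibition calculated relative to vehicle.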

[2] = NCI Yeast Anticancer Drug Screen. Data for the wt1 strain (AID 149);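 further: 0% = growth of vehicle-treated wt1 cultures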; settings: S. cerevisiae wt1 strain (SPY 50644) growth inhibition, hits give high values
How it was run: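 wt1 strain grown with compound or vehicle; inhibition taken from the growth difference.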

[3] = NCI Yeast Anticancer Drug Screen. Data for the rad50EPP+ strain (AID 151);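 further: 0% = growth of vehicle-treated control cultures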; settings: S. cerevisiae rad50 mutant strain, hits give high values
How it was run: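 Strain rad50EPP+; compound exposure; % growth inhibition vs vehicle.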

[4] = NCI Yeast Anticancer Drug Screen. Data for the rad50 strain (AID 155);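 further: 0% = growth of vehicle-only cultures of the same strain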; settings: S. cerevisiae rad50 strain growth inhibition, hits give high values
How it was run: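 DNA repair mutant yeast, compound exposure, growth read-out; inhibition is taken relative to vehicle.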

[5] = NCI Yeast Anticancer Drug Screen. Data for the mec2-1 strain (AID 157); settings: S. cerevisiae mec2-1 strain, hits give high values
How it was run: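 Cells of the genetically defined mec2-1 yeast strain are incubated with test compound. Inhibition of growth is calculated against vehicle-treated controls.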

[6] = NCI Yeast Anticancer Drug Screen. Data for the rad14 strain (AID 159);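 further: 0% = growth of vehicle-treated control cultures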; settings: S. cerevisiae rad14 strain growth inhibition, hits give high values
How it was run: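 DNA repair-defective yeast, compound-exposed; % growth inhibition derived by comparison with vehicle-treated controls.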

[7] = NCI Yeast Anticancer Drug Screen. Data for the sgs1 mgt1 strain (AID 161);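 further: 0% = growth of cultures given vehicle only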; settings: S. cerevisiae sgs1 mgt1 strain, hits give high values
How it was run: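 Inhibition of yeast growth, normalised to vehicle-treated controls, is reported for a strain bearing genetic alterations in DNA damage repair.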

[8] = NCI Yeast Anticancer Drug Screen. Data for the CLN2oe strain (AID 163);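 further: 0% = growth of vehicle-only control cultures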; settings: S. cerevisiae CLN2oe strain, hits give high values
How it was run: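 Strain altered in cell-cycle control, incubated with compound; growth compared to solvent-treated controls.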

[9] = NCI Yeast Anticancer Drug Screen. Data for the cln2 rad14 strain (AID 165);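 further: 0% = growth equal to vehicle treated cultures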; settings: S. cerevisiae cln2 rad14 strain, hits give high values
How it was run: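 The screen exposed genetically defined yeast (cln2 rad14) to test compounds and scored growth inhibition relative to vehicle-treated controls.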

[10] = NCI Yeast Anticancer Drug Screen. Data for the bub3 strain (AID 167); settings: S. cerevisiae bub3 mutant strain, hits give high values
How it was run: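 In this screen, a yeast mutant lacking normal mitotic checkpoint function is challenged with compound. Relative growth versus vehicle gives the inhibition value.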

[11] = NCI Yeast Anticancer Drug Screen. Data for the wt2 strain (AID 169);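 further: 0% = growth of vehicle-treated yeast cultures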; settings: S. cerevisiae wt2 strain growth inhibition, hits give high values
How it was run: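 Steps: yeast strain treated with compound; growth recorded; inhibition calculated relative to cultures given vehicle alone.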

[12] = NCI Yeast Anticancer Drug Screen. Data for the mlh1 strain (AID 171);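 further: 0% = growth of vehicle-treated control cultures of the same strain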; settings: S. cerevisiae mlh1 strain growth inhibition, hits give high values
How it was run: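 Yeast screen: mutant strain plus compound, growth scored against vehicle control wells.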

[13] = NCI Yeast Anticancer Drug Screen. Data for the sgs1 strain (AID 173);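 further: 0% = growth of vehicle-only control cultures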; settings: S. cerevisiae sgs1 mutant, hits give high values
How it was run: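 Inhibition of yeast growth served as the measure. The mutant strain was treated with each compound, and growth was normalised to cultures receiving vehicle alone.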

[14] = NCI Yeast Anticancer Drug Screen. Data for the mlh1 rad18 strain (AID 175); settings: S. cerevisiae mlh1 rad18 strain growth inhibition, hits give high values
How it was run: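 Compound-treated yeast growth, normalised to vehicle controls. Strain bears defined DNA repair mutations.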

[15] = NCI Yeast Anticancer Drug Screen. Data for the rad18 strain (AID 177); settings: S. cerevisiae rad18 mutant growth inhibition, hits give high values
How it was run: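 Inhibition values reflect reduced yeast growth compared with vehicle-treated controls, using a strain engineered with a DNA damage repair defect.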

[16] = at 5.0 µM (retest, dose inferred, filed as 0.5)
[17] = at 50.0 µM (retest, dose inferred, filed as 5.0)

Measured: growth inhibition

COc1cc(C(C)(C)C)cc(OC)c1C(O)(c1c(OC)cc(C(C)(C)C)cc1OC)c1c(OC)cc(C(C)(C)C)cc1OC
active: [1]; at 11.0 µM 88% | [1]; at 33.0 µM 92% | [1]; at 100.0 µM 84% | [2]; at 11.0 µM 93% | [2]; at 33.0 µM 94% | [2]; at 100.0 µM 91% | [3]; at 11.0 µM 87% | [3]; at 33.0 µM 92% | [3]; at 100.0 µM 83% | [4]; at 11.0 µM 92% | [4]; at 33.0 µM 93% | [4]; [17] 94% | [4]; at 50.0 µM 78% | [4]; at 100.0 µM 88% | [5]; [16] 81% | [5]; at 11.0 µM 90% | [5]; at 33.0 µM 94% | [5]; [17] 96% | [5]; at 50.0 µM 79.7% | [5]; at 100.0 µM 90% | [6]; at 11.0 µM 88% | [6]; at 33.0 µM 91% | [6]; at 100.0 µM 86% | [7]; [17] 97% | [7]; at 50.0 µM 80.1% | [8]; at 11.0 µM 87% | [8]; at 33.0 µM 93% | [8]; at 100.0 µM 89% | [9]; [17] 96% | [9]; at 50.0 µM 77.3% | [10]; [16] 76% | [10]; at 11.0 µM 92% | [10]; at 33.0 µM 94% | [10]; [17] 96% | [10]; at 50.0 µM 75.8% | [10]; at 100.0 µM 85% | [11]; at 11.0 µM 92% | [11]; at 33.0 µM 94% | [11]; at 100.0 µM 82% | [12]; at 11.0 µM 89% | [12]; at 33.0 µM 94% | [12]; at 100.0 µM 88% | [13]; at 11.0 µM 95% | [13]; at 33.0 µM 95% | [13]; at 100.0 µM 89% | [14]; [17] 93% | [14]; at 50.0 µM 76.1% | [15]; at 11.0 µM 93% | [15]; at 33.0 µM 94% | [15]; at 100.0 µM 87%
inactive: [1]; at 1.2 µM -10% | [1]; at 3.7 µM 33% | [2]; at 1.2 µM 4% | [2]; at 3.7 µM 42% | [3]; at 1.2 µM -1% | [3]; at 3.7 µM 14% | [4]; at 1.2 µM 25% | [4]; at 3.7 µM 30% | [4]; [16] 33% | [5]; at 1.2 µM -22% | [5]; at 3.7 µM 32% | [6]; at 1.2 µM -24% | [6]; at 3.7 µM -28% | [7]; [16] 13% | [8]; at 1.2 µM 31% | [8]; at 3.7 µM 45% | [9]; [16] 47% | [10]; at 1.2 µM -25% | [10]; at 3.7 µM 44% | [11]; at 1.2 µM -17% | [11]; at 3.7 µM 15% | [12]; at 1.2 µM -19% | [12]; at 3.7 µM -12% | [13]; at 1.2 µM -3% | [13]; at 3.7 µM 4% | [14]; [16] 15% | [15]; at 1.2 µM -4% | [15]; at 3.7 µM 10%
